PLC-gamma1 inh = blocks human PLC-gamma1 enzyme activity; P19174; purified PLC-gamma1, fluorogenic substrate, fluorescence; AID 720700; actives 0.84% (n = 370,000); inhibition, % at 12.2 µM; in the data active = inhibition above about 9.5%
PLCb3 inh = PLC-beta3 (human) inhibition, primary screen. AID 720704. Purified PLC-beta3, fluorogenic substrate, fluorescence. actives 0.18% (n = 370,000). Q01970. inhibition, % at 12.2 µM; in the data active = inhibition above about 11%;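 note: 0% = median of compound wells on plate and 100% = full blocker control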
HIF act = HIF pathway transcriptional activation | U2OS HRE-luciferase reporter, luminescence; normalized: DMSO 0%, desferrioxamine 100% | activation, % at 7.5 µM (by protocol) | actives 0.32% (n = 300,000);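 active = mean activation of at least 10% of the iron chelator positive control signal, with at least half of replicates also reaching 10%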
CR mimetic SO = yeast age-related superoxide inhibition as caloric restriction mimetic; AID 2690; actives 0.18% (n = 330,000); superoxide response (% of plate mean), % at 10 µM; S. cerevisiae aged cells, superoxide DHE fluorescence; active compounds read low;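 active = superoxide response under a set limit, about three screen SD below normal, cut at about 65% in these data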;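 note: yeast aged for seven days with compound at 30 °C before DHE staining; 100% = average MFI of all compound-treated wells on the plate with controls excluded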
HGIII-sPLA2 inh = Blocks human group III sPLA2 activity; QFRET BODIPY PC-A2 liposome hydrolysis, fluorescence; inhibition, % at 12.2 µM; actives 0.56% (n = 370,000); AID 743126;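 active = inhibition above mean plus 3 SD of compounds lying within the high and low control bounds, cut at about 19% in these data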;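 note: 0% = median of test compound wells and 100% = no enzyme DMSO wells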
AHR act = human AHR activation; P35869; AHR-responsive luciferase reporter cells, luminescence; activation, % at 5 µM; actives 2.5% (n = 320,000); in the data active = activation above about 47%;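 note: 0% = vehicle wells and 100% = reference agonist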
* hit, by the source's call; i = inactive; / = not tested or not shown. Hits are enriched below; roughly 3.9% of the tested compounds scored in any of these assays.

SMILES	PLC-gamma1 inh	PLCb3 inh	HIF act	CR mimetic SO	HGIII-sPLA2 inh	AHR act
Cc1ccc(C)c(/C=N/n2cc(-c3ccccc3)[nH]c2=S)c1	-50	-67	1	102	7	62*
Clc1cccc(CSc2nnc(-c3c[nH]c4ccccc34)o2)c1	3	-3	0	110	-14	52*
COc1ccccc1N(C(C)=O)c1nc(C)cc(C)c1C#N	1	1	0	106	8	48*
O=C(NCCc1ccccc1)C1CCCN(c2cnccn2)C1 (stereo not given)	-24	-45	1	94	6	64*
CC1CCc2c(sc(NC(=O)COC(=O)c3ccccc3NCc3ccco3)c2C#N)C1 (stereo not given)	-13	-15	0	101	-4	1
COC(=O)[C@]12CCCCC=C1N(Cc1ccc(OC)cc1)C(=O)[C@@H]2CC(=O)NCCCN1CCCC1=O	0	-3	/	/	-7	/
Cc1ccc(C(=O)NCCN2C3=NC[C@H](Cc4ccc(O)cc4)N3C[C@H]2Cc2ccc(O)cc2)cc1Br	10*	7	0	104	-10	2
Cc1ccc(C(=O)CSc2nnc(-c3ccccc3)n2-c2ccccc2)o1	-2	4	0	82	-19	2
Cc1ccc(S(=O)(=O)N2CCCCC2)cc1NC(=O)c1ccc(Cl)nc1	-2	-4	/	89	-6	75*
CCOC(=O)c1c(C)nc2c(C)cccn12	1	-1	0	96	2	0
Cc1cc(C)c(S(=O)(=O)/N=C2/C=C(Sc3ncn[nH]3)C(=O)c3ccccc32)cc1C	12*	-4	/	144	-20	43
CCn1ncc(Br)c1C(=O)Nc1ccccc1OC	0	5	-1	86	-4	49*
COc1cc(C(=O)Cc2nc3ccccc3n2C)cc(OC)c1OC	-9	-18	0	111	3	28
Cc1ccc(-c2ccc(/C=C3\SC(N4CCOCC4)=NC3=O)o2)cc1	-160	-204	0	108	1	54*
Cc1ccccc1CNC(=O)C1C2C=CC3(CN(Cc4ccccc4)C(=O)C13)O2 (stereo not given)	-1	-2	/	/	9	/
COC(=O)CC1C(=O)NCCN1C(=O)CSc1nnc(Nc2ccc(OC)cc2)s1 (stereo not given)	4	3	236*	107	-2	7
CC1CCCC(NC(=O)c2ccc3c(c2)OCO3)C1C (stereo not given)	-2	-1	2	77	-3	70*
Cc1ccc(Nc2nc(N)c([N+](=O)[O-])c(N3CCC(C)CC3)n2)cc1C	-2	3	0	93	0	28
COP1(=O)CCOCC[C@H](CC(C)C)NC(=O)[C@H](CC(C)C)N1 (stereo not given in full)	-1	-2	/	/	11	/
Cc1nn(C(=O)c2cccnc2)c(C)c1C	6	4	0	107	2	-3
CCCOc1ccccc1C(=O)N(Cc1cccs1)C1CCS(=O)(=O)C1 (stereo not given)	3	12*	-1	111	4	-2
O=C(Nc1ccc(Cl)c(Cl)c1)c1csc(-c2ccccc2)n1	1	0	0	106	-5	74*
CCC(C)c1ccc2oc(-c3ccc(NC(=O)Cn4cnc5c(=O)n(C)c(=O)n(C)c54)cc3)nc2c1 (stereo not given)	-5	-3	10*	128	-2	11
Cc1cc(C(=O)Nc2ccc3c(c2)OCO3)no1	2	-7	3	109	2	58*
O=C(Nc1cnccn1)Nc1cccc(Cl)c1Cl	0	-2	0	80	-1	49*
SMILES	PLC-gamma1 inh	PLCb3 inh	HIF act	CR mimetic SO	HGIII-sPLA2 inh	AHR act
O=C(CN1CCCCC1)N1CCCc2ccccc21	2	0	90*	106	11	0
Clc1ccc(-c2nc(-c3ccccn3)no2)cc1Cl	3	3	0	92	-2	72*
NNc1nc(Nc2ccc([N+](=O)[O-])cc2)nc(N2CCCCCC2)n1	3	-3	-1	109	-6	68*
Nc1c(Cl)cnc(C(Cl)(Cl)Cl)c1Cl	1	-6	0	109	4	67*
O=C(Nc1cccc2nsnc12)c1ccc2c(c1)OCCO2	-330	-406	3	93	-3	20
O=C(Cn1cnc2ccccc2c1=O)Nc1ccc(S(=O)(=O)N2CCOCC2)cc1	3	-5	0	103	9	47*
COC(=O)/C(=C(/F)SCC(C)=O)C(F)(F)F	/	/	91*	109	/	2
O=C(CSc1nnnn1-c1ccc(F)cc1)Nc1nc2ccccc2s1	4	2	0	99	-7	19
CC(=O)Nc1nc2ncccn2c1-c1ccc(C)cc1	i	i	/	/	5	/
Cc1cccc(N2C(=O)C(O)=C(C(=O)c3cccs3)C2c2ccc(Cl)cc2)n1 (stereo not given)	-6	-19	2	93	-5	-2
CC(=O)Nc1ccc2nc(NC(=O)COc3ccccc3C)sc2c1	-1	-2	12*	104	-3	39
CCCS(=O)(=O)N1CCCC(c2nc(-c3cccc(OC)c3)no2)C1 (stereo not given)	-2	-3	1	124	-10	5
Cn1nc(-c2ccccc2F)c2cc(C(=O)N3CCN(C(=O)c4ccco4)CC3)sc21	1	-2	0	101	-7	66*
Cc1c(C(=O)Nc2ccc3c(c2)OCO3)oc2ccccc12	-11	-27	1	96	3	76*
O=C(COC(=O)C1CC1)NCc1ccccc1	0	-268	/	/	2	/
CC(C)CC(NC(=O)c1ccccc1NC(=O)c1ccccc1)C(=O)O (stereo not given)	1	-6	369*	94	2	0
Nn1c(SCC(=O)N2CCOCC2)nnc1-c1cc(-c2ccc(Cl)cc2)n[nH]1	3	-1	/	/	0	/
COc1cccc(CNC(=O)[C@H]2CCCN2C(=O)[C@H]2CCCN2C(=O)c2c(F)cccc2F)c1	-3	3	/	/	7	/
O=C(/C(=C/O)N=Nc1ccc(Cl)cc1)c1ccncc1	-1	-1	1	87	-6	73*
O=C(N/N=C/c1cc([N+](=O)[O-])ccc1O)c1cc(-c2ccccc2)nc2ccccc12	-2	0	20*	87	3	0
O=C(NCc1ccc(Cl)cc1)c1csc(-c2cccnc2)n1	0	2	0	91	0	52*
COc1ccc2c3n([n+]([O-])c2c1)CCN=C3c1ccc(C)cc1	-11	-15	/	68	2	29
O=C1Cc2ccccc2C(=O)N1OCc1ccc(Cl)cc1	-4	-8	0	112	0	66*
C/C=C1\NC(=O)[C@H](C)NC(=O)[C@@H](NC(=O)[C@@H](Cc2ccc(O)cc2)NC(=O)[C@@H](NC(=O)/C(C)=C/C)C(C)C)[C@@H](C)OC(=O)[C@H](CCCCc2ccc(O)cc2)NC(=O)[C@@H](CCC(=O)O)NC1=O	0	3	/	99	-7	-2
O=S1(=O)c2ccc(N3CCC[C@H]3CO)cc2O[C@@H]2CCN1C2	-3	-1	/	/	2	/
CCCCn1c(N)c(N(CC(C)C)C(=O)c2cc3ccccc3cc2OC)c(=O)[nH]c1=O	-2	-13	/	/	-12	/
O/N=C/c1ccc(OCc2ccccc2)c(Br)c1	0	-5	3	95	-10	-4

Screening results: PubChem BioAssay, several laboratories
